The results in this text go back to PubChem BioAssay (Tox21).

Where “and” joins values, the source holds several entries; their conditions need not be identical. Equal entries are not always repeated. Records with an inconclusive call do not appear. A call without a number means that no potency is given here. Some structures have more than one record in an assay (separate samples or runs), and their calls can disagree. Calls of active or inactive are those of the source. Calls come from the whole dose curve; as a rule, active = well fitted cell-killing curve with a large enough effect in the repeat runs; inconclusive = weak or mixed curves, or effect the other way; inactive = no such curve, though single readings can be large or run the other way.
Potency is the fitted concentration of half-maximal effect.

This assay is described as follows: qHTS assay to identify small molecule agonists of the vitamin D receptor (VDR) signaling pathway - cell viability counter screen (AID 743224). Note: nearly all actives have a fitted effect of over 50% in size. The settings on record: VDR-bla HEK293T viability, CellTiter-Glo luminescence, 16 h; series mostly up to 62.6 µM; activity change, negative = cytotoxicity: at the top concentration. The method, boiled down: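 VDR-bla cells, 4 h after plating, exposed to compounds for 16 h at 37C; viability then read in the same wells as CellTiter-Glo luminescence after 30 min at room temperature, following the bla FRET read.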
With `COc1ccc(C(=O)c2ccccc2O)c(O)c1`, the “activity change, negative = cytotoxicity” value is 9.26% (inactive).

Consider `CCCCCC=O`, for which the Potency entry was “inactive”.

For the compound `C=C[C@@]1(C)CC(=O)[C@]2(O)[C@@]3(C)[C@@H](O)CCC(C)(C)[C@@H]3[C@H](O)[C@H](OC(C)=O)[C@@]2(C)O1`, the Potency entry is “inactive”.

With `CC(=O)O[C@]1(C(C)=O)CC[C@H]2[C@@H]3C=C(Cl)C4=CC(=O)CC[C@]4(C)[C@H]3CC[C@@]21C`, the Potency was 43.6 µM (active) and inactive.

Turning to `OC[C@@H](O)[C@@H](O[C@@H]1O[C@H](CO)[C@H](O)[C@H](O)[C@H]1O)[C@H](O)[C@@H](O)CO`, the Potency entry was “inactive”.

On to `Nc1cc([N+](=O)[O-])ccc1C(=O)O`, for which the Potency result was “inactive”.

Turning to `Nc1ccc2c(O)cc(S(=O)(=O)O)cc2c1`, the Potency result was “inactive”.

`C=CCOC(=O)C(=C)C`: the Potency entry is “inactive”.

`Cc1ccc(N)c([N+](=O)[O-])c1`: the Potency entry was “inactive”.

As for `O=C(O)c1ccc(O)cc1`, the Potency entry was “inactive”.

For `O=C1OC2(c3ccccc31)c1cc(I)c(O)c(I)c1Oc1c2cc(I)c(O)c1I`, the Potency result was “inactive and 26.5 µM (active)”.

Turning to `IC(I)I`, the Potency result is “inactive”.

`CCCCCCC(C)O` (centres undefined): the Potency result was “inactive”.

`CCCCCCCCCCC(CO)CCCCCCCC` (centres undefined): the Potency result is “inactive”.

In the case of `C=CC(=O)OCCCC`, the Potency result was “inactive”.

Take `CCCCCC1C(=O)CCC1CC(=O)OC` (centres undefined): the “activity change, negative = cytotoxicity” value is 11.8% (inactive).

Consider `FC(F)(F)C(Cl)Br` (centres undefined), for which the Potency entry was “inactive”.

Turning to `CC1(C)NC(=O)N(c2ccc([N+](=O)[O-])c(C(F)(F)F)c2)C1=O`, the Potency entry is “inactive”.

Take `CCCCCCCC/C=C\CCCCCCCC(=O)O`: the Potency result is “inactive”.

As for `CC(=O)[C@@]1(O)CC[C@H]2[C@@H]3C[C@H](C)C4=CC(=O)C=C[C@]4(C)[C@@]3(F)[C@@H](O)C[C@@]21C`, the Potency result was “inactive”.

For `Cc1cccc(Nc2ccccc2C(=O)O)c1C`, the Potency result was “inactive”.

Take `CC(C)[C@@H]1CC[C@@H](C)CC1=O`: the Potency entry was “inactive”.

With `O=C(O)COCCN1CCN(C(c2ccccc2)c2ccc(Cl)cc2)CC1` (centres undefined), the Potency entry is “inactive”.

`Cc1ccc(S(=O)(=O)NCl)cc1`: the Potency result was “inactive”.

With `C1CN(SSN2CCOCC2)CCO1`, the “activity change, negative = cytotoxicity” value was -2.44% (inactive).

In the case of `c1ccc2cc3ccccc3cc2c1`, the Potency entry was “inactive”.

`O=S1(=O)CCCO1`: the Potency result was “inactive”.

For the compound `Nc1ccc(O)c(N)c1`, the Potency entry is “inactive”.

With `CN(Cc1cnc2nc(N)nc(N)c2n1)c1ccc(C(=O)N[C@@H](CCC(=O)O)C(=O)O)cc1`, the Potency was 30.9 nM (active) and 188 nM (active).

As to `C=CN1CCCC1=O`, the Potency entry was “inactive”.

As to `Cc1ccc(C(C)(C)C)cc1`, the Potency entry was “inactive”.

On to `CC(C)(C)c1cccc(C(C)(C)C)c1O`, for which the Potency entry is “inactive”.

For `OCCNCCO`, the Potency result was “inactive”.

Take `Cc1ccc(C(C)(C)C)c(O)c1`: the “activity change, negative = cytotoxicity” value is -3.35% (inactive).

Consider `C=C[Si](OCCOC)(OCCOC)OCCOC`, for which the Potency entry was “inactive”.

For the compound `C[C@]12CC[C@@H]3c4ccc(O)cc4CC[C@H]3[C@@H]1CC[C@H]2O`, the Potency entry was “inactive”.

With `C[C@]12CC[C@@H]3c4ccc(O)cc4CC[C@H]3[C@@H]1CC[C@@H]2O`, the Potency result is “inactive”.

On to `Cc1ccc(C)c(O)c1`, for which the Potency result was “inactive”.

As to `NCCN`, the “activity change, negative = cytotoxicity” value was -0.787% [at 81.1 µM] (inactive).
